Holding throughout (settings): mRNA level, 48 h; actives raise or lower the signal
Read-out in one assay: MYC, MYC (gene 4609)
As to the kind of experiment: LTEA_HepaRG_MYC: Life Technologies and Expression Analysis (LTEA) Assay for MYC using HepaRG (AID 2283518). In short, it runs like this:
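qRT-PCR read-out of MYC transcript (Fluidigm TaqMan, housekeeping-normalized) after 48 h chemical exposure of HepaRG cells; eight concentrations, top 100 uM, half-log steps. Bidirectional curve fitting against 0.5% DMSO vehicle baseline.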

Read-out in assay [1]: Paternally Expressed 10 (PEG10), PEG10 (gene 23089)
As to the kind of experiment: LTEA_HepaRG_PEG10: Life Technologies and Expression Analysis (LTEA) Assay for Paternally Expressed 10 (PEG10) using HepaRG (AID 2283520).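 Also: differentiated HepaRG human liver cells in serum-free induction medium with 0.5% DMSO; PEG10 transcript by qRT-PCR normalised to ACTB GAPDH and POLR2A.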 The gist of the method:
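qRT-PCR read-out: PEG10 mRNA normalised to three housekeeping genes, fitted bidirectionally against 0.5% DMSO vehicle. HepaRG cells received test chemicals for 48 h in serum-free induction medium, 8 points, top 100 uM, half-log steps.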

Read-out in assay [2]: Nuclear factor NF-kappa-B p105 subunit (Homo sapiens) (UniProt P19838)
As to the kind of experiment: LTEA_HepaRG_NFKB1: Life Technologies and Expression Analysis (LTEA) Assay for Nuclear Factor Kappa B Subunit 1 (NFKB1) using HepaRG (AID 2283521).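 Also: differentiated human HepaRG liver cells in serum-free induction medium.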 The gist of the method: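 NFKB1 transcript was measured by TaqMan qRT-PCR on Fluidigm arrays, normalised to three housekeeping genes and fitted in both directions against 0.5% DMSO. HepaRG cells were dosed in duplicate for 48 h in serum-free induction medium, eight half-log steps from 100 uM.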

Read-out in assay [3]: Protein phosphatase 2A (PPP2R4), PTPA (gene 5524)
Briefly: LTEA_HepaRG_PPP2R4: Life Technologies and Expression Analysis (LTEA) Assay for Protein phosphatase 2A (PPP2R4) using HepaRG (AID 2283522). In short, it runs like this:
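HepaRG, 48 h exposure, 8-pt half-log series from 100 uM, 0.5% DMSO vehicle, duplicates. Readout: PPP2R4 mRNA, Fluidigm qRT-PCR, housekeeping-normalized. Bidirectional curve fit vs DMSO baseline.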

Read-out in assay [4]: Phosphatase and tensin (PTEN), PTEN (gene 5728)
Briefly: LTEA_HepaRG_PTEN: Life Technologies and Expression Analysis (LTEA) Assay for Phosphatase and tensin (PTEN) using HepaRG (AID 2283523). The gist of the method: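 HepaRG, 48 h exposure, 8-pt half-log series from 100 uM top, 0.5% DMSO vehicle, duplicates. Readout: Fluidigm qRT-PCR of PTEN transcript; housekeeping normalization (ACTB, GAPDH, POLR2A). Gain or loss fitted relative to DMSO baseline.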

Read-out in assay [5]: solute carrier (SLC22A1), SLC22A1 (gene 6580)
Briefly: LTEA_HepaRG_SLC22A1: Life Technologies and Expression Analysis (LTEA) Assay for solute carrier (SLC22A1) using HepaRG (AID 2283524).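 As to AC50: differentiated human HepaRG liver cells in serum-free induction medium.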 In short, it runs like this: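 qRT-PCR readout (TaqMan, Fluidigm arrays) of SLC22A1 transcript, normalized to three housekeeping genes; bidirectional curve fit relative to 0.5% DMSO vehicle. Differentiated human HepaRG cells, 48 h chemical exposure, top concentration 100 uM, half-log steps, eight points.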

Read-out in assay [6]: Pyruvate Dehydrogenase Kinase 4 (PDK4), PDK4 (gene 5166)
As to the kind of experiment: LTEA_HepaRG_PDK4: Life Technologies and Expression Analysis (LTEA) Assay for Pyruvate Dehydrogenase Kinase 4 (PDK4) using HepaRG (AID 2283525). In short, it runs like this: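 HepaRG (human liver line), 48 h chemical exposure, 8-pt half-log CRC top 100 uM, 0.5% DMSO vehicle, duplicates. Readout: TaqMan qRT-PCR of PDK4 mRNA, housekeeping-normalized; gain/loss fit relative to DMSO baseline.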

Read-out in assay [7]: NAD(P)H dehydrogenase [quinone] 1 (NQO1), NQO1 (gene 1728)
Briefly: LTEA_HepaRG_NQO1: Life Technologies and Expression Analysis (LTEA) Assay for NAD(P)H dehydrogenase [quinone] 1 (NQO1) using HepaRG (AID 2283526). The gist of the method: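 qRT-PCR read-out (Fluidigm TaqMan), normalized to three housekeeping genes, after 48 h chemical exposure of HepaRG cells. Concentrations: eight points, top 100 uM, half-log steps, 0.5% DMSO vehicle. Gain or loss of signal fitted relative to DMSO.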

Read-out in assay [8]: Nuclear factor erythroid 2-related factor 2 (Homo sapiens) (UniProt Q16236)
Briefly: LTEA_HepaRG_NFE2L2: Life Technologies and Expression Analysis (LTEA) Assay for Nuclear factor erythroid 2-related factor 2 (NFE2L2) Transcription Factor using HepaRG (AID 2283527). In short, it runs like this: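 HepaRG, 48 h dosing, 8-pt half-log series from 100 uM in 0.5% DMSO, duplicates. Read-out: NFE2L2 mRNA by qRT-PCR (ACTB/GAPDH/POLR2A normalization). Bidirectional curve fit vs DMSO baseline.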

Read-out in assay [9]: succinate dehydrogenase complex iron sulfur subunit B (SDHB), SDHB (gene 6390)
Briefly: LTEA_HepaRG_SDHB: Life Technologies and Expression Analysis (LTEA) Assay for succinate dehydrogenase complex iron sulfur subunit B (SDHB) using HepaRG (AID 2283528). In short, it runs like this: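 SDHB transcript level read by TaqMan qRT-PCR, housekeeping-normalised (ACTB, GAPDH, POLR2A), after 48 h chemical treatment of plated HepaRG cells; eight concentrations top 100 uM, half-log steps, 0.5% DMSO, duplicates; fitted both directions against DMSO.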

Read-out in assay [10]: Signal transducer and activator of transcription 3 (Homo sapiens) (UniProt P40763)
Briefly: LTEA_HepaRG_STAT3: Life Technologies and Expression Analysis (LTEA) Assay for Signal transducer and activator of transcription (STAT3) using HepaRG (AID 2283529). In short, it runs like this: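 HepaRG, 48 h exposure, 8-pt half-log series (top 100 uM), 0.5% DMSO vehicle, duplicates. Readout: STAT3 transcript by Fluidigm qRT-PCR, housekeeping-normalized; bidirectional fit vs DMSO baseline.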

Read-out in assay [11]: solute carrier (SLCO1B1), SLCO1B1 (gene 10599)
As to the kind of experiment: LTEA_HepaRG_SLCO1B1: Life Technologies and Expression Analysis (LTEA) Assay for solute carrier (SLCO1B1) using HepaRG (AID 2283530). The gist of the method:
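SLCO1B1 transcript read by qRT-PCR (Fluidigm arrays), normalized to three housekeeping genes, after 48 h chemical exposure of HepaRG cells; bidirectional concentration-response fitting versus 0.5% DMSO baseline. Eight-point half-log series, maximum 100 uM.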

Read-out in assay [12]: Transforming Growth Factor (TGFA), TGFA (gene 7039)
As to the kind of experiment: LTEA_HepaRG_TGFA: Life Technologies and Expression Analysis (LTEA) Assay for Transforming Growth Factor (TGFA) using HepaRG (AID 2283532). The gist of the method:
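qRT-PCR read-out of TGFA transcript, normalized to three housekeeping genes, fitted bidirectionally against 0.5% DMSO baseline. Human HepaRG cultures received chemicals for 48 h at eight half-log concentrations, top 100 uM.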

Read-out in assay [13]: Tumor necrosis factor receptor 1 (TNFRSF1A), TNFRSF1A (gene 7132)
As to the kind of experiment: LTEA_HepaRG_TNFRSF1A: Life Technologies and Expression Analysis (LTEA) Assay for Tumor necrosis factor receptor 1 (TNFRSF1A) using HepaRG (AID 2283535). In short, it runs like this:
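HepaRG, 48 h plating then 48 h chemical exposure, serum-free induction media; 8-pt CRC from 100 uM, half-log, 0.5% DMSO vehicle, duplicates. Readout: TaqMan qRT-PCR (Fluidigm), housekeeping-gene normalized; bidirectional fit vs DMSO.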

Read-out in assay [14]: Thyroid Hormone Responsive (THRSP), THRSP (gene 7069)
Briefly: LTEA_HepaRG_THRSP: Life Technologies and Expression Analysis (LTEA) Assay for Thyroid Hormone Responsive (THRSP) using HepaRG (AID 2283536). The gist of the method: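 qRT-PCR read-out (Fluidigm TaqMan), housekeeping-normalized (ACTB/GAPDH/POLR2A). HepaRG, 48 h chemical exposure, 8-pt half-log series from 100 uM in 0.5% DMSO, duplicates. Bidirectional curve fit vs 0.5% DMSO baseline.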

Read-out in assay [15]: Cellular tumor antigen p53 (Homo sapiens) (UniProt P04637)
Briefly: LTEA_HepaRG_TP53: Life Technologies and Expression Analysis (LTEA) Assay for Tumor Protein P53 (TP53) using HepaRG (AID 2283537). The gist of the method:
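TP53 transcript measured by qRT-PCR, normalized to three housekeeping genes, after 48 h treatment of human HepaRG cultures with chemicals from 100 uM downward in half-log steps (0.5% DMSO vehicle, serum-free induction medium). Up- or down-regulation fitted against DMSO.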

Read-out in a further assay: TIMP1, TIMP1 (gene 7076)
Briefly: LTEA_HepaRG_TIMP1: Life Technologies and Expression Analysis (LTEA) Assay for TIMP1 using HepaRG (AID 2283534). The gist of the method:
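HepaRG, 48 h exposure, 8-pt half-log series from 100 uM in 0.5% DMSO, duplicates; TIMP1 transcript by Fluidigm qRT-PCR, housekeeping-normalized; bidirectional curve fit vs DMSO baseline.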

The source made the active and inactive calls. The calls were made as follows: active = hit-call score of the fitted dose curve at least 0.9, where 1 is the maximum; inactive = score below 0.9.

As a reminder, the AC50 is the concentration at which the activity in the assay is half-maximal.

Sequence of Signal transducer and activator of transcription 3 (Homo sapiens) (P40763 whole entry, looked up): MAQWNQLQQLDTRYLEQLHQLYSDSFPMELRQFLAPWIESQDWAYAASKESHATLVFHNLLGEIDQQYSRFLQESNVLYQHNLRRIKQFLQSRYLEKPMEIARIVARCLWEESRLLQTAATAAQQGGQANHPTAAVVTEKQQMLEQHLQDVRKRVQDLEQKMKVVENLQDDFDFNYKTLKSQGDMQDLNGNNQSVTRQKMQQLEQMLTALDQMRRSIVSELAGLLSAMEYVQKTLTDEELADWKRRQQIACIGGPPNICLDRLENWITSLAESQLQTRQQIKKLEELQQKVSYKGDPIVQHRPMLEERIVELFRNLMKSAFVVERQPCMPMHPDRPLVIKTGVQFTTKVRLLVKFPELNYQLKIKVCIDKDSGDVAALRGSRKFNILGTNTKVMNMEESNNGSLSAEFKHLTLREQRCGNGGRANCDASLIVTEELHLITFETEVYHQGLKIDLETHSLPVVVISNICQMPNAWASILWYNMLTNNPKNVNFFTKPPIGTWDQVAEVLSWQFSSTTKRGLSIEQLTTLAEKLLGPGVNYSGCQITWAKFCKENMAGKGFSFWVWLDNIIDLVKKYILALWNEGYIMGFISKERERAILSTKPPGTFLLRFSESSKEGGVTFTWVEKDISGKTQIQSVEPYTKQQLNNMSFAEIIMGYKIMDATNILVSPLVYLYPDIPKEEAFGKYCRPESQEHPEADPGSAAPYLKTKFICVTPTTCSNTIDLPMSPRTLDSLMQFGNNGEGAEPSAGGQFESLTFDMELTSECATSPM
Sequence of Cellular tumor antigen p53 (Homo sapiens) (P04637 whole entry, looked up): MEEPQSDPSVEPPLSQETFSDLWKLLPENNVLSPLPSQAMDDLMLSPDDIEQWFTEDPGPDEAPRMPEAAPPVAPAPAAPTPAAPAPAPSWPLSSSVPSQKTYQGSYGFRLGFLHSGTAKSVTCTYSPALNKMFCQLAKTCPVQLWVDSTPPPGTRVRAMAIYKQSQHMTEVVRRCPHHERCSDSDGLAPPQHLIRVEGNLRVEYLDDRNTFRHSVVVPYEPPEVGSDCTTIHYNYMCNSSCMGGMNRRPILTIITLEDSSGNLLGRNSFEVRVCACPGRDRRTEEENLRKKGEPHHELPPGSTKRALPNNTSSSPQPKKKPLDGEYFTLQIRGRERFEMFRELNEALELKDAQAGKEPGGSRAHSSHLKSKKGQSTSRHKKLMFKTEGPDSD
Sequence of Nuclear factor erythroid 2-related factor 2 (Homo sapiens) (Q16236 whole entry, looked up): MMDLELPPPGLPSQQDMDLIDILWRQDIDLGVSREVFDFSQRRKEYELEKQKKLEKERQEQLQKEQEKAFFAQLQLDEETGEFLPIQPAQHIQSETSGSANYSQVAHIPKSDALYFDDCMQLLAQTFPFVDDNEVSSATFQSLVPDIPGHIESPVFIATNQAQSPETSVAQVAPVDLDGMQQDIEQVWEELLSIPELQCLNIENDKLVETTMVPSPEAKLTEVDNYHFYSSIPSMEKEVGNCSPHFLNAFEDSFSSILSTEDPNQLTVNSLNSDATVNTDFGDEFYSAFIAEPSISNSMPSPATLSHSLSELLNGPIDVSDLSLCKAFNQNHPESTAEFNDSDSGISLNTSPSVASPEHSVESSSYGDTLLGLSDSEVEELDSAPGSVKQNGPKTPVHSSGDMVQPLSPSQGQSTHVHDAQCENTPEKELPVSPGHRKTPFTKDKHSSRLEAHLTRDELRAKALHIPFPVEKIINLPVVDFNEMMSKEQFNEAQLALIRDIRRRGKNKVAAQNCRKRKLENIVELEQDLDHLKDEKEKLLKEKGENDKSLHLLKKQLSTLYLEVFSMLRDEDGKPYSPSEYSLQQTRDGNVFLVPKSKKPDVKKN
Sequence of Nuclear factor NF-kappa-B p105 subunit (Homo sapiens) (P19838 whole entry, looked up): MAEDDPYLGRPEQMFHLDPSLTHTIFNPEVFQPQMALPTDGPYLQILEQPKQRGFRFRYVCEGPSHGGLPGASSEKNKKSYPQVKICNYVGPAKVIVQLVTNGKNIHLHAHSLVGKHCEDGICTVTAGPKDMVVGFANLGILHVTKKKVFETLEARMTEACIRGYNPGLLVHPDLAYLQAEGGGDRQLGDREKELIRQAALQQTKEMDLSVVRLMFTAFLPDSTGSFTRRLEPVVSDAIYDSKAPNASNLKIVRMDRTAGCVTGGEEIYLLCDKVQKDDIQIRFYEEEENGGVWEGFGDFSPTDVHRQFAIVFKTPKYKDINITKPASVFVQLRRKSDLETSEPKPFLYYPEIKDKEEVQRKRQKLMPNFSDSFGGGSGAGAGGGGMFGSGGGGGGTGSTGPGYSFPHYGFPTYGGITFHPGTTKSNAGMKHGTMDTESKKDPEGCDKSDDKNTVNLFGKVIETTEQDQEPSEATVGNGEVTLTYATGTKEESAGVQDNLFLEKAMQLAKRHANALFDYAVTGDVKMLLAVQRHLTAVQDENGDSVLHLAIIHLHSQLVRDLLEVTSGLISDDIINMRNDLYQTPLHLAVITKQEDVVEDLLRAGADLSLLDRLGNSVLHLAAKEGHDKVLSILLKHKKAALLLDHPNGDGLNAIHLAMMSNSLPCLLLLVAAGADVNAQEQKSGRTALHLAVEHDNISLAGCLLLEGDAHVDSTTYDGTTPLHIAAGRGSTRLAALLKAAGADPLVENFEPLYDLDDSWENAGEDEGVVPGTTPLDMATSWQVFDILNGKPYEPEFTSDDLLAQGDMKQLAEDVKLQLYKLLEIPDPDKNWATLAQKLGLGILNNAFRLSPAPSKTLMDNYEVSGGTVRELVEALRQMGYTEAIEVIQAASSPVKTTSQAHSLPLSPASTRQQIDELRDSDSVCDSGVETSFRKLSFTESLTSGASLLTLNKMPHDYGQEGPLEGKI

On to `COC(=O)C(C)Oc1ccc(Oc2ccc(Cl)cc2Cl)cc1` (stereo not drawn), for which the outcome with MYC, MYC (gene 4609) was “inactive”; in assay [2] it was “inactive”; in assay [3] it was “inactive”; in assay [4] it was “inactive”; in assay [7] it was “inactive”; in [8], “inactive”. Besides, the result in assay [9], in assay [10], in assay [11], in assay [12], in [13] and in [15] was inactive. For the same compound, the AC50 is 10.4 µM (active) in assay [1], 50 µM (active) in assay [5], 32.6 µM (active) in assay [6] and 40 µM (active) in assay [14].
`OC(c1ccc(Cl)cc1)(c1cncnc1)c1ccccc1Cl` (stereo not drawn): the concentration at half-maximal activity (AC50) with MYC, MYC (gene 4609) was 80.4 µM (active); in assay [1], 5.86 µM (active); in assay [3], 66.4 µM (active); in assay [5], 81.8 µM (active); in assay [6] it was 75.9 µM (active); in assay [8], 44.6 µM (active). Further, the concentration at half-maximal activity (AC50) was 85.2 µM (active) in assay [11], 77.5 µM (active) in assay [12], 86.4 µM (active) in assay [14] and 70.7 µM (active) in assay [15]. The compound was called inactive in assay [4], in assay [7], in [9], in [10] and in assay [13].
Consider `Cc1cc(Cl)ccc1OCC(=O)O`, for which the outcome with MYC, MYC (gene 4609) is “inactive”; in assay [3] it was “inactive”; in assay [4], “inactive”; in assay [5] it was “inactive”; in assay [7] it was “inactive”; in [8], “inactive”. In addition, the outcome in assay [9], in [10], in assay [11], in assay [12], in assay [13] and in [14] was inactive. For the same compound, the call in assay [15] was inactive. In addition, the AC50 in assay [1] is 9.94 µM (active); in assay [6], 35.5 µM (active).
`CCc1nn(C)c(C(=O)NCc2ccc(C(C)(C)C)cc2)c1Cl`: the half-maximal activity concentration (AC50) with MYC, MYC (gene 4609) was 5.39 µM (active); in [1], 0.484 µM (active); in assay [4] it was 50 µM (active); in [5], 4.52 µM (active); in assay [6], 0.723 µM (active); in assay [7], 50 µM (active). For the same compound, the concentration at half-maximal activity (AC50) in assay [8] is 10.6 µM (active); in [11], 31.3 µM (active); in assay [12], 16.4 µM (active); in the assay with TIMP1, TIMP1 (gene 7076), 28 µM (active); in assay [13] it was 27.4 µM (active); in assay [14], 1.06 µM (active). Further, in [15], the AC50 was 12.1 µM (active). Besides, the outcome in assay [2], in assay [3], in [9] and in assay [10] was inactive.
